ELG1 repair inh: ELG1-dependent DNA repair inhibition. HEK293T ELG1-luciferase reporter, luminescence, 16 h; DNA damage induced by 5-fluorouridine. Potency, µM (series often up to 46.1 µM), actives largely listed as inhibitors. 330,000 tested, 2.3% active. AID 504467; note: nearly all actives have a fitted effect of over 55% in size
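Overnight (16 hr) co-exposure of 2,000 cells/well to 5-fluorouridine and compound at 37 °C preceded detection. Luciferase was quantified via ONE-Glo luminescence; loss of signal denotes inhibition.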
IL1B secr inh: blocks inflammasome-driven IL-1 beta release; THP-1 LPS/ATP IL-1B secretion, AlphaLISA, 16 h; hits give low values; activity change, % at 57.5 µM; 360,000 tested, 4.7% active; in the data active = activity change below about -50%; inconclusive = mostly about -30% to -49%
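THP-1 cells pretreated 1 hr with compounds (up to 57.5 uM final), then stimulated with LPS (250 ng/mL final) plus ATP (1.25 mM final); secreted IL-1B measured by AlphaLISA after 16 hr, decreased signal indicating inhibition.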
HT1080 IDH1KD tx: kills HT-1080 cells with IDH1 knockdown | HT-1080 IDH1 knockdown viability, ATP luminescence, 48 h | Potency, µM (highest dose often 46.1 µM), actives largely listed as cytotoxic | 360,000 tested, 2% active | AID 686971
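After a 2 h attachment period, IDH1KD HT-1080 cells took pin-transferred compound for 48 h at 37 °C; ATP-based luminescence after 10 min room-temperature reagent incubation reported viability.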
HT1080NT lethal: kills 2HG-producing HT-1080-NT fibrosarcoma cells | HT-1080-NT fibrosarcoma viability, CellTiter-Glo ATP luminescence, 48 h | Potency, µM (titrated, usually from 46.1 µM), usual class: cytotoxic | 360,000 tested, 1.6% active | AID 686970;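 note: NT is the 2HG producing partner of a matched IDH1 knockdown line; nearly all actives have a fitted effect of over 55% in size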
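Viability by CellTiter-Glo luminescence after 48 h compound exposure at 37C of HT-1080-NT cells (750/well, RPMI, 5% FBS). % activity scaled between DMSO wells and medium-only wells, then curve-fitted and categorized by curve class.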
TDP1 cell noCPT: qHTS for Inhibitors of human tyrosyl-DNA phosphodiesterase 1 (TDP1): qHTS in cells in absence of CPT. DT40 Tdp1-/- hTDP1 cells, no CPT, ATP luminescence, 48 h. Potency, µM (doses to about 46.2 µM), hits mostly inhibitors. 420,000 tested, 15% active; note: nearly all actives have a fitted effect of over 55% in size
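Growth of hTDP1-complemented DT40 Tdp1-knockout cells is measured by ATP luminescence after at least 48 hr compound exposure at 37 °C, with DMSO substituting for the 20 nM CPT used in the parallel screen.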
TDP1 cell CPT: DT40-hTDP1 cell growth loss with CPT; 420,000 tested, 12% active; Potency, µM (titrated, usually from 46.2 µM), usual class: inhibitors; AID 686979; chicken DT40 Tdp1-/-;hTDP1 cells + 20 nM CPT, ATP luminescence, 48 h; note: nearly all actives have a fitted effect of over 55% in size
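Chicken DT40 Tdp1-/- cells complemented with human TDP1, 400 cells/well, exposed to compounds plus 20 nM camptothecin for at least 48 h at 37 C; viability read as ATP content by CellTiter-Glo luminescence.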
Of the large screens only hits and unclear results are named; the others gave an inactive call. Only some compounds are listed: those with a hit (about 19% of all), similar ones and a draw of the others. Unless noted, calls come from the whole dose curve; as a rule, active = well fitted curve in the direction sought with a large enough effect; inconclusive = small, poorly fitted or top-dose-only effect, or another doubt; inactive = no such curve, though single readings can be large; an effect the other way counts as inactive or inconclusive.

CCCCN(CC)CCCNC(=O)CS(=O)(=O)Cc1nc(-c2ccc(C)cc2)oc1C	TDP1 cell noCPT 21µM, TDP1 cell CPT inconclusive (no result: ELG1 repair inh, IL1B secr inh, HT1080 IDH1KD tx, HT1080NT lethal)
CCN(CC)S(=O)(=O)c1ccc(N2CCOCC2)c(NC(=O)c2ccccc2F)c1	TDP1 cell noCPT inconclusive, TDP1 cell CPT inconclusive
Cc1ccc(NC(=O)COc2cccnc2[N+](=O)[O-])cc1S(=O)(=O)N1CCOCC1	TDP1 cell noCPT inconclusive
CC(C)n1cc(/C=N/NC(=O)COc2cccc3cccnc23)c2ccccc21	ELG1 repair inh inconclusive, IL1B secr inh -78, HT1080 IDH1KD tx inconclusive, HT1080NT lethal inconclusive, TDP1 cell noCPT inconclusive, TDP1 cell CPT inconclusive
COC(=O)c1cc2sc(C)cc2n1Cc1nc(-c2ccc(C)cc2)oc1C	none (no result: ELG1 repair inh, IL1B secr inh, HT1080 IDH1KD tx, HT1080NT lethal)
Cc1cc(C)cc(Cn2ncc(Cl)c(Cl)c2=O)c1	ELG1 repair inh inconclusive, IL1B secr inh -120, HT1080 IDH1KD tx 16µM, TDP1 cell noCPT 12µM, TDP1 cell CPT 8.2µM
COc1ccccc1C(NC(=O)C1CCN(CCOc2ccc(Cl)cc2Cl)CC1)c1ccccn1 (stereo not drawn)	HT1080 IDH1KD tx 15µM, HT1080NT lethal inconclusive, TDP1 cell noCPT inconclusive, TDP1 cell CPT inconclusive (no result: ELG1 repair inh)
CCOC(=O)CCN(c1ccccc1)S(=O)(=O)c1ccc(-c2ccc(=O)[nH]n2)s1	TDP1 cell CPT inconclusive
COc1cc2c(cc1OC)CN(C(=O)c1cc(S(=O)(=O)N3CCOCC3)ccc1Cl)CC2	ELG1 repair inh inconclusive, TDP1 cell noCPT 21µM, TDP1 cell CPT inconclusive
COc1ccccc1NC(=S)NC(=O)c1c(-c2ccccc2Cl)noc1C	none
COC(=O)[C@@]1(Cc2ccc(F)cc2)[C@H]2c3cc(C(=O)N4CCCC4)n(CCF)c3C[C@H]2CN1C(=O)c1ccccc1	IL1B secr inh inconclusive, HT1080NT lethal inconclusive, TDP1 cell noCPT 23µM, TDP1 cell CPT 23µM (no result: ELG1 repair inh)
COc1ccc(C(CCNCc2ccc(N(C)C)cc2)C(C)C)cc1 (stereo not drawn)	ELG1 repair inh inconclusive, IL1B secr inh -100, HT1080 IDH1KD tx inconclusive, HT1080NT lethal 18µM, TDP1 cell noCPT 7.3µM, TDP1 cell CPT 7.3µM
OC(c1ccccc1)C(NCCNCc1ccccc1)c1ccccc1 (stereo not drawn)	TDP1 cell noCPT inconclusive, TDP1 cell CPT inconclusive (no result: ELG1 repair inh)
COc1ccccc1N1CCN(C(=O)C2CCN(S(=O)(=O)c3cccs3)CC2)CC1	TDP1 cell noCPT 21µM, TDP1 cell CPT 16µM (no result: ELG1 repair inh, IL1B secr inh, HT1080 IDH1KD tx, HT1080NT lethal)
Brc1cc2c(cc1C1OCCCO1)OCO2	none (no result: ELG1 repair inh)
CC(C)c1ccc(NC2CCCN(C(=O)CN3CCCCC3=O)C2)cc1 (stereo not drawn)	TDP1 cell noCPT inconclusive (no result: ELG1 repair inh)
CC1CCc2cc(F)cc3c(O)c(C(=O)NCCN(C)C)c(=O)n1c23 (stereo not drawn)	IL1B secr inh inconclusive, HT1080NT lethal inconclusive, TDP1 cell noCPT 18.4µM, TDP1 cell CPT 20.6µM
CN(c1ccccc1)S(=O)(=O)c1ccc(C(=O)Nc2nnc(C3CC3)o2)cc1	ELG1 repair inh 10µM
Cc1cc(O)c2c(C)c(CC(=O)N3CCCCC3)c(=O)oc2c1	TDP1 cell noCPT inconclusive (no result: ELG1 repair inh, IL1B secr inh, HT1080 IDH1KD tx, HT1080NT lethal)
CCOCC(=O)N1CCc2ccccc21	TDP1 cell noCPT 18µM
CN1C(=O)N(CC(=O)Nc2cccc(S(=O)(=O)N(C)c3ccccc3)c2)C(=O)C12CCCCC2	TDP1 cell noCPT 21µM, TDP1 cell CPT inconclusive
COc1ccc(Cl)cc1S(=O)(=O)NCCCn1ccnc1	none
CCc1cccc(NC(=O)Cn2c(=O)c(C(F)(F)F)nc3ccccc32)c1	none (no result: ELG1 repair inh, IL1B secr inh, HT1080 IDH1KD tx, HT1080NT lethal)
COC(=O)C(C)(C)ONC(=O)Nc1ccc(Br)cc1	ELG1 repair inh inconclusive, TDP1 cell CPT 23.1µM
COc1cc(Nc2ccn3nc(-c4ccc(F)cc4)cc3n2)cc(OC)c1OC	IL1B secr inh -68, TDP1 cell noCPT inconclusive, TDP1 cell CPT inconclusive (no result: ELG1 repair inh)
CC(C)(C)OC(=O)N1CCC(c2c(C(=O)NCCN3CCOCC3)cnn2-c2ccccc2)CC1	TDP1 cell noCPT 5.8µM, TDP1 cell CPT 5.8µM (no result: ELG1 repair inh, IL1B secr inh, HT1080 IDH1KD tx, HT1080NT lethal)

Compound activity from PubChem.
